Results: PubChem BioAssay (NCATS)
Records with an inconclusive call do not appear. The source made the active and inactive calls. Calls come from the whole dose curve; as a rule, active = well fitted inhibition curve with a large enough effect; inconclusive = small, poorly fitted or top-dose-only effect; inactive = flat fitted curve, though single readings scatter.

How the values were obtained:
Assay in all cases: qHTS profiling for inhibitors of Plasmodium falciparum proliferation (AID 504749); note: nearly all actives have a fitted effect of over 60% in size
CP252 = conditions: P. falciparum in erythrocytes, SYBR Green DNA, 72 h; series mostly up to 12.8 µM
How it was run: (§1)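 In a 72 h erythrocytic culture (37 C, humidified, 5% CO2) at 2.5% hematocrit and 0.3% starting parasitemia, compounds were tested; SYBR Green I in detergent lysis buffer stained parasite DNA overnight.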

CP256 = conditions: P. falciparum in erythrocytes, SYBR Green DNA, 72 h; series mostly up to 28.7 µM
How it was run: as §1

CP260 = conditions: P. falciparum in erythrocytes, SYBR Green DNA, 72 h; series mostly up to 28.7 µM
How it was run: as §1

CP265 = conditions: P. falciparum in erythrocytes, SYBR Green DNA, 72 h; series mostly up to 12.8 µM
How it was run: as §1

CP266 = conditions: P. falciparum in erythrocytes, SYBR Green DNA, 72 h; series mostly up to 12.8 µM
How it was run: as §1

CP268 = conditions: P. falciparum in erythrocytes, SYBR Green DNA, 72 h; series mostly up to 28.7 µM
How it was run: as §1

CP269 = conditions: P. falciparum in erythrocytes, SYBR Green DNA, 72 h; series mostly up to 28.7 µM
How it was run: as §1

CP286 = conditions: P. falciparum in erythrocytes, SYBR Green DNA, 72 h; series mostly up to 28.7 µM
How it was run: as §1

CP291 = conditions: P. falciparum in erythrocytes, SYBR Green DNA, 72 h; series mostly up to 28.7 µM
How it was run: as §1

CP297 = conditions: P. falciparum in erythrocytes, SYBR Green DNA, 72 h; series mostly up to 28.7 µM
How it was run: as §1

CP305 = conditions: P. falciparum in erythrocytes, SYBR Green DNA, 72 h; series mostly up to 28.7 µM
How it was run: as §1

CP315 = conditions: P. falciparum in erythrocytes, SYBR Green DNA, 72 h; series mostly up to 28.7 µM
How it was run: as §1

CP325 = conditions: P. falciparum in erythrocytes, SYBR Green DNA, 72 h; series mostly up to 28.7 µM
How it was run: as §1

CP329 = conditions: P. falciparum in erythrocytes, SYBR Green DNA, 72 h; series mostly up to 28.7 µM
How it was run: as §1

DFO2036 = conditions: P. falciparum in erythrocytes, SYBR Green DNA, 72 h; series mostly up to 28.7 µM
How it was run: as §1

DIV14 = conditions: P. falciparum in erythrocytes, SYBR Green DNA, 72 h; series mostly up to 28.7 µM
How it was run: as §1

DIV17 = conditions: P. falciparum in erythrocytes, SYBR Green DNA, 72 h; series mostly up to 28.7 µM
How it was run: as §1

DIV30 = conditions: P. falciparum in erythrocytes, SYBR Green DNA, 72 h; series mostly up to 28.7 µM
How it was run: as §1

Dd2 = conditions: P. falciparum in erythrocytes, SYBR Green DNA, 72 h; series mostly up to 28.7 µM
How it was run: as §1

ECU = conditions: P. falciparum in erythrocytes, SYBR Green DNA, 72 h; series mostly up to 28.7 µM
How it was run: as §1

FAB9 = conditions: P. falciparum in erythrocytes, SYBR Green DNA, 72 h; series mostly up to 28.7 µM
How it was run: as §1

GB4 = conditions: P. falciparum in erythrocytes, SYBR Green DNA, 72 h; series mostly up to 28.7 µM
How it was run: as §1

HB3 = conditions: P. falciparum in erythrocytes, SYBR Green DNA, 72 h; series mostly up to 28.7 µM
How it was run: as §1

ICS = conditions: P. falciparum in erythrocytes, SYBR Green DNA, 72 h; series mostly up to 28.7 µM
How it was run: as §1

N140 = conditions: P. falciparum in erythrocytes, SYBR Green DNA, 72 h; series mostly up to 28.7 µM
How it was run: as §1

P93_24 = conditions: P. falciparum in erythrocytes, SYBR Green DNA, 72 h; series mostly up to 28.7 µM
How it was run: as §1

P94_40 = conditions: P. falciparum in erythrocytes, SYBR Green DNA, 72 h; series mostly up to 28.7 µM
How it was run: as §1

PAD = conditions: P. falciparum in erythrocytes, SYBR Green DNA, 72 h; series mostly up to 28.7 µM
How it was run: as §1

PC15 = conditions: P. falciparum in erythrocytes, SYBR Green DNA, 72 h; series mostly up to 28.7 µM
How it was run: as §1

PC26 = conditions: P. falciparum in erythrocytes, SYBR Green DNA, 72 h; series mostly up to 28.7 µM
How it was run: as §1

PC49 = conditions: P. falciparum in erythrocytes, SYBR Green DNA, 72 h; series mostly up to 28.7 µM
How it was run: as §1

SC27B = conditions: P. falciparum in erythrocytes, SYBR Green DNA, 72 h; series mostly up to 28.7 µM
How it was run: as §1

TAB109 = conditions: P. falciparum in erythrocytes, SYBR Green DNA, 72 h; series mostly up to 12.8 µM
How it was run: as §1

TAB113 = conditions: P. falciparum in erythrocytes, SYBR Green DNA, 72 h; series mostly up to 28.7 µM
How it was run: as §1

TAB165 = conditions: P. falciparum in erythrocytes, SYBR Green DNA, 72 h; series mostly up to 28.7 µM
How it was run: as §1

W2 = conditions: P. falciparum in erythrocytes, SYBR Green DNA, 72 h; series mostly up to 12.8 µM
How it was run: as §1

Measured: Potency
Potency is the fitted concentration of half-maximal effect.

CO[C@@H](COC(N)=O)C1=C(N2CC2)C(=O)C(C)=C(N2CC2)C1=O
inactive: PC49
active: CP252 0.794 µM | CP256 1.41 µM | CP260 1 µM | CP265 0.708 µM | CP266 3.79 µM | CP268 3.01 µM | CP269 0.953 µM | CP286 1.12 µM | CP291 1.35 µM | CP297 1.69 µM | CP305 1.9 µM | CP315 3.38 µM | CP325 3.01 µM | CP329 1.51 µM | DFO2036 0.794 µM | DIV14 1.51 µM | DIV17 1.9 µM | DIV30 3.01 µM | Dd2 0.891 µM | ECU 2 µM | FAB9 7.94 µM | GB4 1.51 µM | HB3 2 µM | ICS 1 µM | N140 1.26 µM | P93_24 1.12 µM | P94_40 1.12 µM | PAD 1.26 µM | PC15 2.82 µM | PC26 1.9 µM | SC27B 1.26 µM | TAB109 1.12 µM | TAB113 1.26 µM | TAB165 0.708 µM | W2 0.301 µM
